Test results reported in PubChem BioAssay (NCATS).
Results filed as inconclusive are left out. A call without a number means that no potency is given here. Unmarked numbers belong to inactive results. Activity calls are given as the source filed them. Calls come from the whole dose curve; as a rule, active = well fitted curve in the direction sought with a large enough effect; inconclusive = small, poorly fitted or top-dose-only effect, or another doubt; inactive = no such curve, though single readings can be large; an effect the other way counts as inactive or inconclusive.

Experiments:
[1] = qHTS for Inhibitors of the Aldehyde Dehydrogenase Family (ALDH1A2, ALDH1A3, ALDH2, ALDH3A1) (AID 2061307); note: nearly all actives have a fitted effect of over 50% in size
[2] = target: Aldehyde dehydrogenase, mitochondrial (Homo sapiens) (UniProt P05091); test: qHTS for Inhibitors of the Aldehyde Dehydrogenase Family (ALDH2) Primary screen (AID 2061308); note: nearly all actives have a fitted effect of over 55% in size
[3] = target: Retinaldehyde dehydrogenase 3 (Homo sapiens) (UniProt P47895); test: qHTS for Inhibitors of the Aldehyde Dehydrogenase Family (ALDH1A3) Confirmatory screens (AID 2061311); note: potency is the fitted concentration of half-maximal effect; nearly all actives have a fitted effect of over 60% in size
[4] = target: Retinal dehydrogenase 2 (Homo sapiens) (UniProt O94788); test: qHTS for Inhibitors of the Aldehyde Dehydrogenase Family (ALDH1A2) Confirmation screens (AID 2061314); note: nearly all actives have a fitted effect of over 65% in size; note: potency is the fitted concentration of half-maximal effect
[5] = target: Aldehyde dehydrogenase 1A1 (Homo sapiens) (UniProt P00352); test: qHTS for Inhibitors of the Aldehyde Dehydrogenase Family (ALDH1A1) Confirmatory screens (AID 2061316); note: nearly all actives have a fitted effect of over 65% in size
[6] = target: Retinaldehyde dehydrogenase 3 (Homo sapiens) (UniProt P47895); test: qHTS for Inhibitors of the Aldehyde Dehydrogenase Family (ALDH1A3) Primary screen (AID 2061315)
[7] = target: Retinaldehyde dehydrogenase 3 (Homo sapiens) (UniProt P47895); test: qHTS for Inhibitors of the Aldehyde Dehydrogenase Family (ALDH1A3) Validation screen (AID 2061312); note: nearly all actives have a fitted effect of over 45% in size
[8] = BET inhibitor-based combinations targeting novel dependencies in MECOM-rearranged (r) AML: UCSD-AML1 cell line (AID 2202235); note: nearly all actives have a fitted effect of over 40% in size; note: potency is the fitted concentration of half-maximal effect
Summary of the method: (§1)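 Seeding density was 500 cells/well, and drug exposure lasted 48 hr under standard culture conditions. Read-out used CellTiter-Glo reagent with a 15 min room-temperature incubation before luminescence measurement; AUC and Z-AUC summarize the normalized responses.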

[9] = BET inhibitor-based combinations targeting novel dependencies in MECOM-rearranged (r) AML: AML-194 cell line (AID 2202237; note: nearly all actives have a fitted effect of over 40% in size; note: potency is the fitted concentration of half-maximal effect)
Summary of the method: (§2)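 Readout: CellTiter-Glo luminescence. Exposure: 48 h, 11 concentrations, 500 cells/well. Metric: AUC and within-line Z-AUC after DMSO/empty-well normalization.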

[10] = BET inhibitor-based combinations targeting novel dependencies in MECOM-rearranged (r) AML: OCI-AML3 cell line (AID 2202232); conditions: Potency: OCI-AML3 viability; note: nearly all actives have a fitted effect of over 35% in size; note: potency is the fitted concentration of half-maximal effect
Summary of the method: as §2

[11] = BET inhibitor-based combinations targeting novel dependencies in MECOM-rearranged (r) AML: HNT-34 cell line (AID 2202234); note: nearly all actives have a fitted effect of over 35% in size; note: potency is the fitted concentration of half-maximal effect
Summary of the method: as §1

[12] = BET inhibitor-based combinations targeting novel dependencies in MECOM-rearranged (r) AML: SET-2 cell line (AID 2202231); conditions: SET-2 AML cells viability, CellTiter-Glo luminescence, 48 h; viability: active compounds read low, series mostly up to about 46 µM; note: nearly all actives have a fitted effect of over 35% in size
Summary of the method: as §2

[13] = BET inhibitor-based combinations targeting novel dependencies in MECOM-rearranged (r) AML: AML-191 cell line (AID 2202236; note: nearly all actives have a fitted effect of over 35% in size)
Summary of the method: as §2

## CC1=C(C)C(=O)C(CC[C@](C)(O)CCC[C@H](C)CCC[C@H](C)CCCC(C)C)=C(C)C1=O
[1]
  Potency: inactive
[2]
  Potency: inactive
[3]
  Potency: 10100 nM (active)
[4]
  Potency: 4490 nM (active)
[5]
  Potency: inactive

## COc1ccc(-c2nc(CS(=O)CC(=O)N3CCC4(CC3)OCCO4)c(C)o2)cc1 (stereo unspecified)
[1]
  Potency: inactive

## COC1CC(OC2CCC3(C)C(CCC4C3CCC3(C)C(C5=CC(=O)OC5)C(OC(C)=O)CC43O)C2)OC(C)C1OC1OC(CO)C(O)C(O)C1O (stereo unspecified)
[2]
  Potency: inactive

## CCN1CCN(C(c2ccc(Cl)cc2)c2ccc(Cl)cc2)CC1
[2]
  Potency: inactive
[6]
  Potency: inactive

## CCc1nn2c(=O)c(F)c(N3CCNCC3)nc2s1
[2]
  Potency: inactive
[6]
  Potency: inactive

## CC(C)[C@H]1OC(=O)[C@H](Cc2ccccc2)N(C)C(=O)[C@@H](C(C)C)OC(=O)[C@H](Cc2ccccc2)N(C)C(=O)[C@@H](C(C)C)OC(=O)[C@H](Cc2ccccc2)N(C)C1=O
[2]
  Potency: inactive
[6]
  Potency: inactive

## COc1ccc(C(C)(C)C)cc1CN[C@H]1C2CCN(CC2)[C@H]1C(c1ccccc1)c1ccccc1
[2]
  Potency: inactive
[7]
  Potency: inactive
[6]
  Potency: inactive

## CC12CCC3C(C1)c1c(cc(O)c(C(=O)c4ccccc4)c1OC3(C)C)O2 (stereo unspecified)
[2]
  Potency: inactive
[6]
  Potency: inactive

## Cc1cn(C[C@H](N)C(=O)O)c(=O)n(Cc2cc(-c3ccccc3)sc2C(=O)O)c1=O
[2]
  Potency: inactive
[7]
  Potency: inactive
[6]
  Potency: inactive

## COc1cccc(CNc2ccc(S(=O)(=O)Nc3cccc(-c4ccccc4)c3)cc2)c1O
[2]
  Potency: inactive
[6]
  Potency: inactive

## C=C1C(=O)O[C@@H]2[C@H]3C(=C)[C@@H](O)C[C@H]3C(=C)C[C@@H](O)[C@@H]12
[2]
  Potency: inactive

## COc1ccccc1CN[C@H]1C2CCN(CC2)[C@H]1C(c1ccccc1)c1ccccc1
[2]
  Potency: inactive
[7]
  Potency: inactive
[6]
  Potency: inactive

## COC1CC(O[C@H]2CC[C@]3(C)C4CC[C@]5(C)[C@@H](C6=CC(=O)OC6)[C@@H](OC(C)=O)C[C@]5(O)C4CC[C@@H]3C2)OC(C)C1O[C@@H]1O[C@H](CO)[C@@H](O)[C@H](O)[C@H]1O (stereo partly specified)
[2]
  Potency: inactive

## S=P(c1ccccc1)(c1ccccc1)c1c[n+](Cc2ccccc2)c2ccccn12
[2]
  Potency: inactive
[6]
  Potency: inactive

## C[C@H]1O[C@@H](O[C@H]2CC[C@]3(CO)C4CC[C@]5(C)[C@@H](C6=CC(=O)OC6)CC[C@]5(O)[C@@H]4CC[C@H]3C2)[C@H](O)[C@H](O)[C@@H]1O[C@@H]1O[C@H](CO)[C@@H](O)[C@H](O)[C@H]1O (stereo partly specified)
[2]
  Potency: inactive
[4]
  Potency: inactive
[6]
  Potency: inactive
[5]
  Potency: inactive

## C[C@@H]1O[C@@H](OC2CCC3(C=O)C(CCC4C3CCC3(C)C(C5=CC(=O)OC5)C(O)CC43O)C2)[C@H](O)[C@H](O)[C@H]1O[C@@H]1O[C@H](CO)[C@@H](O)[C@H](O)[C@H]1O (stereo partly specified)
[2]
  Potency: inactive

## Cc1c(P(=S)(c2ccccc2)c2ccccc2)c2ccccc2n1C
[2]
  Potency: inactive
[6]
  Potency: inactive

## C[C@@H](CN1CCC2(CC1)C(=O)NCN2c1cccc(F)c1)NC(=O)c1ccc(Br)cc1
[2]
  Potency: inactive
[7]
  Potency: inactive
[6]
  Potency: inactive

## CCOc1ccc(CCNC(=O)c2cc3sccc3n2Cc2ccc(F)cc2F)cc1OCC
[2]
  Potency: inactive
[6]
  Potency: inactive

## CC(=O)OCC(N)C(=O)c1ccccc1 (stereo unspecified)
[2]
  Potency: inactive

## CO[C@H]1[C@@H](O)[C@@H](C)O[C@@H](O[C@@H]2C=C3C(OC(C)=O)CC4(O)C(CC[C@]5(C)[C@@H](C6=CC(=O)OC6)CC[C@]45O)[C@@]3(C)CC2)[C@@H]1O (stereo partly specified)
[2]
  Potency: inactive
[6]
  Potency: inactive

## Cc1c(P(=S)(c2ccccc2)c2ccccc2)[n+]2ccccc2n1C
[2]
  Potency: inactive
[6]
  Potency: inactive

## C[C@H]1O[C@@H](O[C@H]2CC[C@]3(C=O)C4CC[C@]5(C)[C@@H](C6=CC(=O)OC6)CC[C@]5(O)[C@@H]4CC[C@]3(O)C2)C[C@@H](O)[C@@H]1O (stereo partly specified)
[2]
  Potency: inactive
[6]
  Potency: inactive

## CC1=CC(=O)[C@@H](O)[C@]2(C)C3[C@@H](O)[C@@H]4OC(=O)[C@@H]([C@H]4C)[C@]3(C)C(=O)[C@H](O)[C@@H]12 (stereo partly specified)
[2]
  Potency: inactive

## C[C@@H]1O[C@@H](O[C@H]2CC[C@@]3(C)C(CC[C@@H]4C3CC[C@]3(C)[C@@H](C5=CC(=O)OC5)CC[C@]43O)C2)[C@H](O)[C@H](O)[C@H]1O (stereo partly specified)
[2]
  Potency: inactive
[6]
  Potency: inactive

## Cc1ccc2c(c1)[C@H]1CN(C)CC[C@H]1N2C(=O)CSc1nnnn1-c1ccc(Cl)cc1
[2]
  Potency: inactive
[7]
  Potency: inactive
[6]
  Potency: inactive

## COC1CC(OC2CCC3(C=O)C(CCC4C3CCC3(C)C(C5=CC(=O)OC5)CCC43O)C2)OC(C)C1O (stereo unspecified)
[2]
  Potency: inactive

## CCOC(=O)C1(CCc2ccccc2)CCN(Cc2ccc(NC(C)=O)cc2)CC1
[2]
  Potency: inactive
[7]
  Potency: inactive
[6]
  Potency: inactive

## C[C@@H]1CN(Cc2ccc(F)cc2)CCN1C(=O)COc1ccc(Cl)cc1NC(N)=O
[2]
  Potency: inactive
[7]
  Potency: inactive
[6]
  Potency: inactive
[8]
  Potency: inactive
[9]
  Potency: 18600 nM (active)

## CCOc1ccc(CCNC(=O)c2cc3cnccc3n2Cc2cccc(C)c2)cc1OCC
[2]
  Potency: inactive
[6]
  Potency: inactive

## C[C@@H]1C[C@@H](O)[C@]2(O)O[C@@H]3C[C@@]4(C=O)C(CC[C@@H]5C4CC[C@]4(C)[C@@](O)(C6=CC(=O)OC6)CC[C@]54O)C[C@H]3OC2O1 (stereo partly specified)
[2]
  Potency: inactive

## C/C(=C\c1csc(C)n1)[C@@H]1C[C@@H]2O[C@@H]2CCC[C@H](C)[C@H](O)[C@@H](C)C(=O)C(C)(C)[C@@H](O)CC(=O)O1
[2]
  Potency: inactive
[7]
  Potency: inactive
[6]
  Potency: inactive
[10]
  Potency: 20.9 nM (active)
[11]
  Potency: 23.5 nM (active)
[8]
  Potency: 18.6 nM (active)

## C[C@]12CC[C@H](O[C@@H]3O[C@H](CO)[C@@H](O)[C@H](O)[C@H]3O)CC1CC[C@@H]1C2CC[C@]2(C)[C@@H](C3=CC(=O)OC3)CC[C@]12O (stereo partly specified)
[2]
  Potency: inactive
[6]
  Potency: inactive

## O=C1CN=C(c2ccccc2Cl)c2cc(Br)ccc2N1
[2]
  Potency: inactive
[7]
  Potency: inactive
[6]
  Potency: inactive

## O=C(Oc1ccc([N+](=O)[O-])cc1)N1CCN(Cc2cccc(Oc3ccccc3)c2)CC1
[2]
  Potency: inactive
[7]
  Potency: inactive
[6]
  Potency: inactive
[12]
  viability: 110%
[10]
  Potency: inactive
[11]
  Potency: inactive
[13]
  Potency: inactive
[9]
  Potency: inactive

## OCCCCC#Cc1cncc(OC[C@@H]2CCN2)c1
[2]
  Potency: inactive

## COC1CC(O[C@H]2CC[C@]3(C)C4CC[C@]5(C)[C@@H](C6=CC(=O)OC6)[C@@H](OC(C)=O)C[C@]5(O)C4CC[C@@H]3C2)OC(C)C1O (stereo partly specified)
[2]
  Potency: inactive

## C[C@@H](CN1CCC(n2c(=O)[nH]c3cc(Br)ccc32)CC1)NC(=O)[C@@H]1C[C@H]1c1ccccc1
[2]
  Potency: inactive
[6]
  Potency: inactive

## C=CCN1CCC2(C)c3cc(O)ccc3C[C@H]1[C@H]2C
[2]
  Potency: inactive
[6]
  Potency: inactive

## C[C@@H]1C[C@@H](O)[C@]2(O)O[C@@H]3C[C@@]4(C=O)C(CC[C@@H]5C4CC[C@]4(C)[C@@H](C6=CC(=O)OC6)CC[C@]54O)C[C@H]3O[C@@H]2O1 (stereo partly specified)
[2]
  Potency: inactive

## C[C@]12CC[C@H]3[C@@H](CCC4=C/C(=N/OCC(=O)O)CC[C@@]43C)[C@@H]1CC[C@@H]2O
[2]
  Potency: inactive
[6]
  Potency: inactive

## CN(C(=O)C(c1ccccc1)c1ccccc1)[C@H](CN1CC[C@H](O)C1)c1ccccc1
[2]
  Potency: inactive
[7]
  Potency: inactive
[6]
  Potency: inactive

## COc1ccc(CCNCc2ccc(OC)c3ccccc23)cc1
[2]
  Potency: inactive
[6]
  Potency: inactive

## Cc1cccc(-n2cnc3cc(C(=O)N4CCCC(C)C4)ccc32)c1 (stereo unspecified)
[2]
  Potency: inactive
[6]
  Potency: inactive

## CCOc1ccc(CCNC(=O)c2ccc(C(=O)c3ccccc3)cc2)cc1OCC
[2]
  Potency: inactive
[6]
  Potency: inactive

## C#C[C@]1(O)CC[C@H]2[C@@H]3CC[C@H]4Cc5nc6nc7ccccc7n6cc5C[C@]4(C)[C@H]3CC[C@@]21C
[2]
  Potency: inactive
[6]
  Potency: inactive
